In the supplement of paper PMC10849652:
Targets with a hit are over-represented here; the source holds about 7,900 in all. About 0.6% of all pairs of compound and target were hits. Values without a mark were called inactive.

Tests used:
Experiment in all cases: log2 fold change, soluble protein after heating vs DMSO (PISA); higher = thermal stabilisation; K562 cells, 10 uM, 30 min; active = over 0.2 and 3.5 SD of the protein, either way, in both replicates (recomputed)
bafetinib = compound: Cc1ccc(NC(=O)c2ccc(CN3CC[C@H](N(C)C)C3)c(C(F)(F)F)c2)cc1Nc1nccc(-c2cncnc2)n1 [bafetinib]
Method in brief: (§1)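 Thermal stability values are relative to control samples and come from duplicates. They are expressed as log2 fold changes. For measurement, K562 cells (2×10^6 cells/mL) received 10 μM compound for 30 min, and aliquots were heated for 3 min over 48°C-58°C, pooled, and extracted at 4°C in PBS with 0.5% NP-40. Soluble protein, the supernatant after 21,000xg for 90 min, was quantified by TMTpro 16plex LC-MS/MS with equalised channel sums.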

[1] = compound: Cc1cccc(CC(=O)N2CCc3c2ccc(-c2cn(C)c4ncnc(N)c24)c3F)n1
Method in brief: as §1

nilotinib = compound: Cc1cn(-c2cc(NC(=O)c3ccc(C)c(Nc4nccc(-c5cccnc5)n4)c3)cc(C(F)(F)F)c2)cn1 [nilotinib]
Method in brief: as §1

[2] = compound: Cc1nc(Nc2n[nH]c3c2CN(C(=O)N[C@H](CN(C)C)c2ccccc2)C3(C)C)c2sccc2n1
Method in brief: as §1

dasatinib = compound: Cc1nc(Nc2ncc(C(=O)Nc3c(C)cccc3Cl)s2)cc(N2CCN(CCO)CC2)n1 [dasatinib]
Method in brief: as §1

[3] = compound: Cc1ncc(-c2ccnc(Nc3ccc(S(C)(=O)=O)cc3)n2)n1C(C)C
Method in brief: as §1

[4] = compound: Cn1cc(-c2ccc3c(c2)CCN3C(=O)Cc2cccc(C(F)(F)F)c2)c2c(N)ncnc21
Method in brief: as §1

[5] = compound: Cn1cc(-c2ccc3nnc(C(F)(F)c4ccc5ncccc5c4)n3n2)cn1
Method in brief: as §1

tipifarnib = compound: Cn1cncc1[C@@](N)(c1ccc(Cl)cc1)c1ccc2c(c1)c(-c1cccc(Cl)c1)cc(=O)n2C [tipifarnib]
Method in brief: as §1

mubritinib = compound: FC(F)(F)c1ccc(/C=C/c2nc(COc3ccc(CCCCn4ccnn4)cc3)co2)cc1 [mubritinib]
Method in brief: as §1

[6] = compound: NC(=O)Nc1cc(-c2cccc(F)c2)sc1C(=O)N[C@H]1CCCNC1
Method in brief: as §1

[7] = compound: NC(=O)c1cnc(N[C@@H]2CCCC[C@@H]2N)nc1Nc1cccc(-n2nccn2)c1
Method in brief: as §1

[8] = compound: NC1(c2ccc(-c3nc4ccn5c(=O)[nH]nc5c4cc3-c3ccccc3)cc2)CCC1
Method in brief: as §1

[9] = compound: NCC(=O)Nc1ccc(-n2nc(C(F)(F)F)cc2-c2ccc3c(ccc4ccccc43)c2)cc1
Method in brief: as §1

entinostat = compound: Nc1ccccc1NC(=O)c1ccc(CNC(=O)OCc2cccnc2)cc1 [entinostat]
Method in brief: as §1

vorinostat = compound: O=C(CCCCCCC(=O)Nc1ccccc1)NO [vorinostat]
Method in brief: as §1

citarinostat = compound: O=C(CCCCCCNC(=O)c1cnc(N(c2ccccc2)c2ccccc2Cl)nc1)NO [citarinostat]
Method in brief: as §1

silmitasertib = compound: O=C(O)c1ccc2c(c1)nc(Nc1cccc(Cl)c1)c1ccncc12 [silmitasertib]
Method in brief: as §1

[10] = compound: O=C1NC(=O)C(c2cnc3ccccn23)=C1c1cn2c3c(cc(F)cc13)CN(C(=O)N1CCCCC1)CC2
Method in brief: as §1

[11] = compound: c1cc(OCCN2CCCCC2)cc(-c2n[nH]c3ccc(-c4nnc[nH]4)cc23)c1
Method in brief: as §1

UniProt Q9UKU0, sequence (Q9UKU0 whole entry, looked up): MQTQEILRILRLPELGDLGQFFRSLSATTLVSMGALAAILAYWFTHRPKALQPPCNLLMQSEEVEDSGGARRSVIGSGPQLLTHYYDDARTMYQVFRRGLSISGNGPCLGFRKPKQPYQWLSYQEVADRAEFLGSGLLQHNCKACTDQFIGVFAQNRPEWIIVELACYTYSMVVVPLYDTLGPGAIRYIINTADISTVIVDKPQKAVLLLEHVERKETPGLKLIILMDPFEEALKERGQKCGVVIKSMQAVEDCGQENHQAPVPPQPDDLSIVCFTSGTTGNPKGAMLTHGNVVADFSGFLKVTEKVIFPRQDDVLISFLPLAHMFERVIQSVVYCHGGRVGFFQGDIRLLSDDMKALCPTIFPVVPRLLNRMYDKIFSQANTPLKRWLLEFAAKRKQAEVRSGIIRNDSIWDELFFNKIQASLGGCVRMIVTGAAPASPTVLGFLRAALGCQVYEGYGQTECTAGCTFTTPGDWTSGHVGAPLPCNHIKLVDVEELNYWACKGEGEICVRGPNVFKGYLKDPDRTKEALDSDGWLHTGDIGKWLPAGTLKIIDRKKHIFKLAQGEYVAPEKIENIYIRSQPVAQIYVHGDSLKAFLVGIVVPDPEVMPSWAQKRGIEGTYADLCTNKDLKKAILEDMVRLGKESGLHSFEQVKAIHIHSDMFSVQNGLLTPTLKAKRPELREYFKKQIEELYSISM
UniProt Q5T9A4, sequence (Q5T9A4 whole entry, looked up): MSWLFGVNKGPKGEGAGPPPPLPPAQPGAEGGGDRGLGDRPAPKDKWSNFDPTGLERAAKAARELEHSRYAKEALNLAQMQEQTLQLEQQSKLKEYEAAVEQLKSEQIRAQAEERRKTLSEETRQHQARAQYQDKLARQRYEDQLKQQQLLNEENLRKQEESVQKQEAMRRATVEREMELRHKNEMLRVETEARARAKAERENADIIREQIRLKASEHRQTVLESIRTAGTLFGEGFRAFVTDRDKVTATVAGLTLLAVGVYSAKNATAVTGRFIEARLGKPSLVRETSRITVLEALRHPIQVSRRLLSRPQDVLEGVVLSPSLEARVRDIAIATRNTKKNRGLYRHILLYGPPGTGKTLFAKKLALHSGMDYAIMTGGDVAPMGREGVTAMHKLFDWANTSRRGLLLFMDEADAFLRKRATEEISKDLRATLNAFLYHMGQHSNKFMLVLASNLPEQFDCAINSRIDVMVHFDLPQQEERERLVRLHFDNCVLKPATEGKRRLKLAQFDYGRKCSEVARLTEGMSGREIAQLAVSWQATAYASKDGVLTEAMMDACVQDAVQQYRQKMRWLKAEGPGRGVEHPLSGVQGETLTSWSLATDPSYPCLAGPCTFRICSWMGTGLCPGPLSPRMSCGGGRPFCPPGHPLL
UniProt Q9NWX5, sequence (Q9NWX5 whole entry, looked up): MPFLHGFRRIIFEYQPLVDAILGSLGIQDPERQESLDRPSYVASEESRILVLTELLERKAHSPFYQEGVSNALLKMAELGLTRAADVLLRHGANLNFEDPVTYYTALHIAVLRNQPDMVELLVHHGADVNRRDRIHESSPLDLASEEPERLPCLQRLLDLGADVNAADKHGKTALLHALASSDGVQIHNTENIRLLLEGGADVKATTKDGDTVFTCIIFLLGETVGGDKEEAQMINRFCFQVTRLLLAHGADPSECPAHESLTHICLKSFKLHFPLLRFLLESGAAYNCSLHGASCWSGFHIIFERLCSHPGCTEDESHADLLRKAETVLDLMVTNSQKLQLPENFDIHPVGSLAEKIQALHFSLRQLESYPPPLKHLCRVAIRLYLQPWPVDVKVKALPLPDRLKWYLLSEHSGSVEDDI
UniProt Q13685, sequence (Q13685 whole entry, looked up): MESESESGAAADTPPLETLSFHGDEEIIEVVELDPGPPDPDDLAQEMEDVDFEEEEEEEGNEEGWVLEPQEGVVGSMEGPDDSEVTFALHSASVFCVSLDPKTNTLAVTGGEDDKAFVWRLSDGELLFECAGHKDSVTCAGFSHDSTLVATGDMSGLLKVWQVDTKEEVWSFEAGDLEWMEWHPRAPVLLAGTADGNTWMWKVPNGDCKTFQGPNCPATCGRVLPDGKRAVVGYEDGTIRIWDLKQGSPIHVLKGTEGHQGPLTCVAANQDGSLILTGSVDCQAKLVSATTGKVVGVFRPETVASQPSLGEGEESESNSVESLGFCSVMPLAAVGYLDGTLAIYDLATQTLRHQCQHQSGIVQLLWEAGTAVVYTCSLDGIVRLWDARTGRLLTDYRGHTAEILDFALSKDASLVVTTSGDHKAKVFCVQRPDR
UniProt Q93084, sequence (Q93084 whole entry, looked up): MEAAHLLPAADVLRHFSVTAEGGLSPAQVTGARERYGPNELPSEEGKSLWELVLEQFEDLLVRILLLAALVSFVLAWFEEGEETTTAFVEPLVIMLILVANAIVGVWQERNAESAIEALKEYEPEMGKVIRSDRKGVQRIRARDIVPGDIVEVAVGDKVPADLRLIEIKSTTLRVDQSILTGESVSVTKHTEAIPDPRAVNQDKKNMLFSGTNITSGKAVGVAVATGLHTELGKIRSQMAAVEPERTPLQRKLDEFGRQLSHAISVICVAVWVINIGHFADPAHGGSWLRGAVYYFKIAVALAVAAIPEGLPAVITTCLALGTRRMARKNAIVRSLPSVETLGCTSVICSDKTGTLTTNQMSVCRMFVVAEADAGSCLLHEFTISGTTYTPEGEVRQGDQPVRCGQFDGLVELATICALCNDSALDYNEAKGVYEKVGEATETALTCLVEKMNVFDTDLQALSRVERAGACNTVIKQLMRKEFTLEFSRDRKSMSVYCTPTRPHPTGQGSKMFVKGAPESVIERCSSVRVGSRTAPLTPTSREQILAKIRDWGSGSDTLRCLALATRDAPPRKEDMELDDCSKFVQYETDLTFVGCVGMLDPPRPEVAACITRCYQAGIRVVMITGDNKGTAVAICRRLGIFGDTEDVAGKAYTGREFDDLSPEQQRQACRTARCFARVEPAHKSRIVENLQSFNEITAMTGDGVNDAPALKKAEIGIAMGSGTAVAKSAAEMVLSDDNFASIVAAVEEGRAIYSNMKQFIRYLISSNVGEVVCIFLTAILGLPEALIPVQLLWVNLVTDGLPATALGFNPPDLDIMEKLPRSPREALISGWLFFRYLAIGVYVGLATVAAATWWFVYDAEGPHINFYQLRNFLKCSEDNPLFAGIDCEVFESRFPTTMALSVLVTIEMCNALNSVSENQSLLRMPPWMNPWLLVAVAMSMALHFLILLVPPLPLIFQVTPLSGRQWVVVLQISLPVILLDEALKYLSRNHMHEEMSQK
UniProt P30043, sequence (P30043 whole entry, looked up): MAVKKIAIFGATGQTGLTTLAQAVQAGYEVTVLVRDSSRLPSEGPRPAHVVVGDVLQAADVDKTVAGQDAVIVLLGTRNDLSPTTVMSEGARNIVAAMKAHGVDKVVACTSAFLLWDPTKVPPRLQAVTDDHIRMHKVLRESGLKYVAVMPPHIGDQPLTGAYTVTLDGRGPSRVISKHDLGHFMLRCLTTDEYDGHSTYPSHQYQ
UniProt P54252, sequence (P54252 whole entry, looked up): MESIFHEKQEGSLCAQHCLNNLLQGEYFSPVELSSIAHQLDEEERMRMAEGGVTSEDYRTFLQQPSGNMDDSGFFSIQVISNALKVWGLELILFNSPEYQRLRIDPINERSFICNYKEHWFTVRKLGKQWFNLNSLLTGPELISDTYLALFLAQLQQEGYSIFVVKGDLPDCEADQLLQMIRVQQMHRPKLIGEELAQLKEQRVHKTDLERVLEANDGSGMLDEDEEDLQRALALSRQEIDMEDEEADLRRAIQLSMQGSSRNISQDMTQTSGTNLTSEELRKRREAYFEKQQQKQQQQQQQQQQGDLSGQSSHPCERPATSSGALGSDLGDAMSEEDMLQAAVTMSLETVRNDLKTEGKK
UniProt P54922, sequence (P54922 whole entry, looked up): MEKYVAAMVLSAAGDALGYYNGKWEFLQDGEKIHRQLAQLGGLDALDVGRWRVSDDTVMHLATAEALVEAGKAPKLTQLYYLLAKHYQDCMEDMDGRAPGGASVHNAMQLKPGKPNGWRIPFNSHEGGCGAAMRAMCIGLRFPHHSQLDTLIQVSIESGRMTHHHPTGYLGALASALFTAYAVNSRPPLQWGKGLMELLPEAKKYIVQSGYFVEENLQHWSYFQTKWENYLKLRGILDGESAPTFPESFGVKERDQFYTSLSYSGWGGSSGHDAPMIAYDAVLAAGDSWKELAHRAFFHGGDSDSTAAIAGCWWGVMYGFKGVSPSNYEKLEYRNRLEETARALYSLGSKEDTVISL
UniProt P35612, sequence (P35612 whole entry, looked up): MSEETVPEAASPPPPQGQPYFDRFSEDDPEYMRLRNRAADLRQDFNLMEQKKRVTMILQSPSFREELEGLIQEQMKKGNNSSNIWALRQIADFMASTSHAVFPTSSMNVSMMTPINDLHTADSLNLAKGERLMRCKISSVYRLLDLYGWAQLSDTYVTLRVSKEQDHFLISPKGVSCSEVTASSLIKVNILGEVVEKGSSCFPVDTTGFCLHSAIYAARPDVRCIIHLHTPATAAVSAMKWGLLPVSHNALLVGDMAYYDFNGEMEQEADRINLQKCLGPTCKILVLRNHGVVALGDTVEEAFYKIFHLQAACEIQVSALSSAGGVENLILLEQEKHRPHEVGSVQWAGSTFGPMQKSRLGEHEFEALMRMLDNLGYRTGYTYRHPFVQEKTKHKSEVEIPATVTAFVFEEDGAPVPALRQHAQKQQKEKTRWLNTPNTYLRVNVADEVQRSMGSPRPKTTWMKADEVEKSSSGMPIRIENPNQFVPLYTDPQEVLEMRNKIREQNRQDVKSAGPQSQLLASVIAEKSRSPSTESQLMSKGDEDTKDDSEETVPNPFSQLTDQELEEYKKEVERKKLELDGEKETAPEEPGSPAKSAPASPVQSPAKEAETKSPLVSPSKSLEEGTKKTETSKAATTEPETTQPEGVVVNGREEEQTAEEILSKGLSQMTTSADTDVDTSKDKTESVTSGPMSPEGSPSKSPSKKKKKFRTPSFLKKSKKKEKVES

Target | log2 fold change (bafetinib) | log2 fold change [1] | log2 fold change (nilotinib) | log2 fold change [2] | log2 fold change (dasatinib) | log2 fold change [3] | log2 fold change [4] | log2 fold change [5] | log2 fold change (tipifarnib) | log2 fold change (mubritinib) | log2 fold change [6] | log2 fold change [7] | log2 fold change [8] | log2 fold change [9] | log2 fold change (entinostat) | log2 fold change (vorinostat) | log2 fold change (citarinostat) | log2 fold change (silmitasertib) | log2 fold change [10] | log2 fold change [11]
ATP2A3 isoform 2 (UniProt Q93084) | -0.063 | -0.001 | -0.057 | -0.064 | -0.005 | 0.058 | -0.014 | 0.076 | 0.025 | -0.044 | -0.008 | 0.007 | -0.096 | -0.072 | 0.035 | -0.018 | 0.019 | 0.068 | -0.069 | -0.05
ATP13A2 (UniProt Q9NQ11) | -0.002 | 0.001 | 0.01 | 0.014 | -0.007 | 0.018 | 0.045 | 0.069 | 0.06 | 0.108 | 0.032 | 0.01 | -0.336 (active) | 0.064 | -0.005 | 0.005 | -0.054 | 0.026 | -0.052 | -0.025
AAMP (UniProt Q13685) | 0.011 | 0.014 | 0.009 | 0.005 | 0.04 | 0.012 | -0.038 | -0.028 | -0.026 | 0.02 | -0.006 | -0.05 | -0.005 | -0.018 | -0.055 | 0.015 | -0.026 | 0.061 | 0.059 | -0.013
BCCIP (UniProt Q9P287) | 0.048 | 0 | -0.019 | -0.022 | -0.161 | 0.03 | -0.009 | -0.006 | 0.006 | 0.001 | 0.023 | -0.008 | -0.006 | -0.04 | -0.052 | 0.045 | 0.022 | 0.049 | -0.012 | -0.079
ANXA5 (UniProt P08758) | 0.019 | 0.058 | -0.015 | -0.052 | -0.079 | 0.006 | 0.017 | 0.025 | -0.061 | 0.009 | -0.021 | -0.044 | -0.139 | -0.031 | 0.055 | 0.027 | 0.115 | 0 | -0.045 | -0.008
BLVRB (UniProt P30043) | 0.014 | 0.05 | 0.021 | -0.109 | -0.064 | 0.029 | 0.032 | 0.074 | -0.021 | -0.097 | 0.069 | 0.006 | -0.116 | 0.018 | 0.058 | 0 | 0.058 | 0.01 | 0.021 | -0.035
AGO1 (UniProt Q9UL18) | -0.036 | -0.085 | 0.185 | 0.34 | -0.019 | -0.164 | -0.073 | -0.133 | 0.057 | -0.066 | 0.108 | 0.011 | 0.049 | 0.073 | -0.012 | -0.05 | 0.439 (active) | 0.12 | -0.067 | -0.413
ABCA4 (UniProt P78363) | -0.025 | -0.149 | 0.106 | 0.095 |  | 0.045 | 0.016 | -0.071 |  | 0.154 | 0.007 | -0.092 | 0.061 |  | 0.002 | 0.124 | 0.013 | -0.082 | -0.041 | 0.157
ATF1 (UniProt P18846) | -0.12 | 0.018 | 0.035 | -0.09 |  | 0.064 | -0.006 |  | 0.06 | 0.057 | 0.038 | 0.096 | 0.063 | 0.127 | 0.066 | -0.102 | 0.144 | -0.146 | 0.372 (active) | -0.091
ALG14 (UniProt Q96F25) | -0.092 | 0.461 (active) | 0.061 | 0.026 | 0.003 | -0.033 | 0.014 | 0.126 | -0.214 | 0.003 |  | 0.018 | -0.118 | -0.081 |  | 0.29 | 0.028 | 0.076 | 0.061 | -0.123
ACSL6 isoform 1 (UniProt Q9UKU0) | 0.147 | 0.057 | -0.066 | -0.066 | 0.036 | -0.025 |  | 0.014 |  | 0.015 | 0.061 |  | -0.152 | -0.174 | -0.056 | 0.048 |  | -0.077 | -0.421 | 
ADPRH (UniProt P54922) | 0.082 | -0.29 | 0.141 | 0.026 |  | -0.161 |  | 0.038 | -0.005 | 0.015 | 0.015 |  | -0.178 | -0.623 (active) | -0.034 | -0.039 |  | 0.086 | -0.104 | 
ADD2 (UniProt P35612) | 0.012 | 0.011 | 0.022 | -0.026 | -0.033 | -0.048 | 0.029 | 0.001 | 0.035 | 0.011 | 0.048 | 0.039 | 0.036 | 0.024 | -0.038 | 0.023 | 0.024 | -0.054 | -0.092 | 0.013
ASB6 (UniProt Q9NWX5) | -0.039 | 0.014 | -0.066 | -0.279 |  | -0.07 |  | -0.034 | -0.02 | 0.037 | 0.076 | 0.161 | -0.216 | -0.032 | -0.12 | -0.075 | 0.106 | -0.006 | 0.059 | 0.07
ATXN3 isoform 1 (UniProt P54252) | 0.03 | 0.021 | -0.038 | -0.11 |  | -0.021 | 0.001 | 0.033 | 0.026 | 0.018 |  | -0.256 | -0.137 | -0.019 |  | -0.003 | -0.01 | 0.093 |  | -0.015
ATAD3B (UniProt Q5T9A4) | -0.014 | 0.018 | -0.072 | -0.039 | -0.099 | 0.027 | -0.103 | -0.186 | 0.03 | -0.37 | 0.017 | -0.029 | -0.089 | -0.088 | 0.013 | 0.108 | -0.016 | 0.005 | 0.248 | -0.104
ATP23 (UniProt Q9Y6H3) | -0.1 | -0.015 | -0.092 | 0.067 | 0.041 | -0.011 | -0.097 | 0.023 | 0.081 | 0.033 | 0.014 | 0.06 | 0.002 | -0.057 | -0.012 | 0.044 | -0.012 | -0.027 | 0.02 | -0.045
